These results are taken from PubChem BioAssay (NCATS).

Inconclusive results are not listed. Active and inactive are the calls of the source. Calls come from the whole dose curve; as a rule, active = well fitted curve in the direction sought with a large enough effect; inconclusive = small, poorly fitted or top-dose-only effect, or another doubt; inactive = no such curve, though single readings can be large; an effect the other way counts as inactive or inconclusive.

Experiment [1] can be described thus: Quantitative High-Throughput drug screen in 47 multiple myeloma cell lines against the NCATS MIPE library collection: ARD_JJKsccE7 cell viability assay (AID 1918929; note: potency is the fitted concentration of half-maximal effect). A digest of the protocol: (§1)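 Approved and investigational drugs from MIPE 4.0 were added by pin tool to 500 cells per well. After 48 hours at 37C, ATP-based CellTiter-Glo luminescence indicated remaining viability.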

Experiment [2] is described as follows: Quantitative High-Throughput drug screen in 47 multiple myeloma cell lines against the NCATS MIPE library collection: Karpas620_DSMZ cell viability assay (AID 1918959). Note: nearly all actives have a fitted effect of over 30% in size. Note: potency is the fitted concentration of half-maximal effect. A digest of the protocol:
(§2)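 Inhibition of cell viability is measured here. Each line was plated at 500 cells per well, treated with MIPE 4.0 drugs, kept 48 hours at 37C, then assayed for ATP content by CellTiter-Glo luminescence.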

Experiment [3] is described as follows: Quantitative High-Throughput drug screen in 47 multiple myeloma cell lines against the NCATS MIPE library collection: KMM1_JCRB cell viability assay (AID 1918960). Note: nearly all actives have a fitted effect of over 30% in size. In short, it runs like this: (§3)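 Myeloma cells at 500 per well in 1536-well format treated with MIPE 4.0 library by pin transfer for 48 h at 37C, 5% CO2. Viability from ATP luminescence (CellTiter-Glo), normalized to DMSO (100%) and media-only (0%) wells.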

Experiment [4] in a line: Quantitative High-Throughput drug screen in 47 multiple myeloma cell lines against the NCATS MIPE library collection: KHM11_PLB cell viability assay (AID 1918962). Note: nearly all actives have a fitted effect of over 35% in size. Note: potency is the fitted concentration of half-maximal effect. In short, it runs like this: as §2
Experiment [5] is described as follows: Quantitative High-Throughput drug screen in 47 multiple myeloma cell lines against the NCATS MIPE library collection: JIM3_ECACC cell viability assay (AID 1918963; note: nearly all actives have a fitted effect of over 35% in size; note: potency is the fitted concentration of half-maximal effect). A digest of the protocol:
as §2

Experiment [6] is described as follows: Quantitative High-Throughput drug screen in 47 multiple myeloma cell lines against the NCATS MIPE library collection: Karpas417_ECACC cell viability assay (AID 1918961). To be noted: Karpas417 myeloma viability, CellTiter-Glo ATP luminescence, 48 h; viability (% of DMSO): at 45.8 µM (top of the series). A digest of the protocol: (§4)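 qHTS of the MIPE 4.0 collection: 500 myeloma cells/well, 48 h drug exposure at 37C in 5% CO2, then CellTiter-Glo for 5 min at room temperature before luminescence reading.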
On the technique in general: In ATP-based viability assays light output follows the ATP content of the culture.

Experiment [7] in a line: Quantitative High-Throughput drug screen in 47 multiple myeloma cell lines against the NCATS MIPE library collection: INA6_PLB cell viability assay (AID 1918965; note: nearly all actives have a fitted effect of over 55% in size; note: potency is the fitted concentration of half-maximal effect). A digest of the protocol:
as §4

Experiment [8] is described as follows: Quantitative High-Throughput drug screen in 47 multiple myeloma cell lines against the NCATS MIPE library collection: JJN3_DSMZ cell viability assay (AID 1918966; note: nearly all actives have a fitted effect of over 50% in size; note: potency is the fitted concentration of half-maximal effect). A digest of the protocol: as §1
Experiment [9] in a line: Quantitative High-Throughput drug screen in 47 multiple myeloma cell lines against the NCATS MIPE library collection: ARP1_JJKsccF8 cell viability assay (AID 1918928; note: potency is the fitted concentration of half-maximal effect; nearly all actives have a fitted effect of over 40% in size). A digest of the protocol: as §3
A short description of experiment [10]: Quantitative High-Throughput drug screen in 47 multiple myeloma cell lines against the NCATS MIPE library collection: JIM1_ECACC cell viability assay (AID 1918964; note: potency is the fitted concentration of half-maximal effect). In short, it runs like this: as §1

In the case of `O=C(O)c1cccnc1`, the Potency entry in [1], in experiment [2], in experiment [3] and in [5] was “inactive” in each case. Besides, the Potency in experiment [4] is 18.7 µM (active).
In the case of `O=C(O)c1cc(=O)[nH]c(=O)[nH]1`, the Potency result in [1], in [2], in experiment [6], in [4], in [5] and in experiment [7] was “inactive” each time.
On to `CC(C)NCC(O)c1ccc(NS(C)(=O)=O)cc1` (centres undefined), for which the Potency result in [4] and in experiment [5] was “inactive” each time.
Take `CCn1cc(C(=O)O)c(=O)c2cc(F)c(N3CCNCC3)nc21`: the Potency result in experiment [2], in [4], in [5], in experiment [7] and in [8] was “inactive” each time.
As to `CCOC(=O)c1ccc(C#Cc2ccc3c(c2)C(C)(C)CCS3)nc1`, the Potency result in [1], in experiment [2] and in [3] was “inactive” throughout. In [5], the Potency is 18.7 µM (active).
Turning to `COC(=O)Nc1nc2ccc(Sc3ccccc3)cc2[nH]1`, the Potency in experiment [9] is 1.18 µM (active); in [5], 0.833 µM (active); in experiment [10], 0.833 µM (active); in experiment [7], 0.743 µM (active); in [8], 10.5 µM (active).
As to `CC(=O)[C@H]1CC[C@H]2[C@@H]3CCC4=CC(=O)CC[C@]4(C)[C@H]3CC[C@]12C`, the Potency entry in experiment [3] is “inactive”. For the same molecule, the Potency in experiment [7] was 16.6 µM (active).
With `CC(C)Cn1cnc2c(N)nc3ccccc3c21`, the Potency is 5.9 µM (active) in experiment [1] and 18.7 µM (active) in experiment [8]. The Potency result in experiment [2] and in experiment [5] was “inactive” throughout.
On to `C[C@@H]1C[C@H]2[C@@H]3CCC4=CC(=O)C=C[C@]4(C)[C@@]3(Cl)[C@@H](O)C[C@]2(C)[C@@]1(OC(=O)c1ccco1)C(=O)CCl`, for which the Potency in experiment [2] is 16.6 µM (active); in experiment [4], 9.35 µM (active); in experiment [5], 9.35 µM (active); in [10], 7.43 µM (active); in [8], 2.35 µM (active).
`O=c1oc2c(O)c(O)cc3c(=O)oc4c(O)c(O)cc1c4c23`: the Potency entry in [1], in experiment [2], in [5] and in experiment [7] was “inactive” throughout.
For the molecule `O=C(O)c1ccc(-n2nc(-c3ccccc3O)nc2-c2ccccc2O)cc1`, the Potency in experiment [5], in experiment [10] and in [7] was 18.7 µM (active) throughout.
Regarding `N[C@@H](Cc1ccc(O)c(O)c1)C(=O)O`, the Potency entry in experiment [1], in experiment [2], in [3], in experiment [5] and in [10] was “inactive” in each case.
Consider `NCCCC(O)(P(=O)(O)O)P(=O)(O)O`, for which the Potency entry in [2], in experiment [3], in experiment [4] and in [5] was “inactive” in each case.
Turning to `CC(N)C12CC3CC(CC(C3)C1)C2` (centres undefined), the Potency entry in experiment [1], in experiment [2], in [5], in experiment [10] and in [8] was “inactive” each time.
Take `C[C@@H](CN1CC(=O)NC(=O)C1)N1CC(=O)NC(=O)C1`: the Potency entry in [5], in experiment [10] and in [8] was “inactive” each time. Besides, the Potency in [7] is 10.5 µM (active).
With `COc1cccc(N(C)C(=S)Oc2ccc3c(c2)CCCC3)n1`, the Potency in experiment [1] was 23.5 µM (active); in [7] it was 16.6 µM (active). For the same molecule, the Potency result in experiment [5] was “inactive”.
Consider `COc1ncnc(NS(=O)(=O)c2ccc(N)cc2)c1OC`, for which the Potency entry in [2], in [4] and in experiment [5] was “inactive” throughout.
On to `O=P(O)(O)C(O)(Cc1cccnc1)P(=O)(O)O`, for which the Potency entry in experiment [2], in experiment [4] and in [5] was “inactive” in each case.
For `CCOC(=O)[C@H](CCc1ccccc1)N[C@H]1CCc2ccccc2N(CC(=O)O)C1=O`, the Potency is 14.8 µM (active) in [2]; 37.2 µM (active) in experiment [4]; 20.9 µM (active) in experiment [5]; 9.35 µM (active) in experiment [10]; 14.8 µM (active) in experiment [7]; 23.5 µM (active) in [8].
In the case of `COc1cc2c(Nc3ccc(Br)cc3F)ncnc2cc1OCC1CCN(C)CC1`, the Potency result in experiment [2], in experiment [3] and in experiment [5] was “inactive” each time. Also, the Potency is 9.35 µM (active) in experiment [7] and 18.7 µM (active) in [8].
Turning to `CCN(CC)CC#CCOC(=O)C(O)(c1ccccc1)C1CCCCC1` (centres undefined), the Potency result in experiment [5] was “inactive”.
`CS(=O)(=O)c1ccc([C@@H](O)[C@@H](CO)NC(=O)C(Cl)Cl)cc1`: the Potency in experiment [1] is 13.2 µM (active); in experiment [5] it was 9.35 µM (active); in experiment [7] it was 11.8 µM (active). Also, the Potency result in experiment [2] was “inactive”.
Regarding `COC(=O)Nc1nc2ccc(C(=O)c3ccccc3)cc2[nH]1`, the results for the Potency in experiment [9], in experiment [5] and in experiment [8] were 0.743 µM (active), 2.96 µM (active) and 2.64 µM (active), respectively.
For `CC(C)(C#N)c1cc(Cn2cncn2)cc(C(C)(C)C#N)c1`, the Potency entry in experiment [2], in [4] and in experiment [5] was “inactive” throughout. For the same molecule, in [8], the Potency was 2.35 µM (active).
Regarding `CN(CCOc1ccc(CC2SC(=O)NC2=O)cc1)c1ccccn1` (centres undefined), the Potency in experiment [2] was 0.0019 µM (active). Also, the Potency result in experiment [4], in experiment [5] and in experiment [7] was “inactive” throughout.
